A selection: hits, their analogues and other compounds. The true share with any hit is near 4.5%.
tim23-1 inh – growth inhibitors of tim23-1 mutant yeast, primary screen, luminescence, uHTS | AID 463212, 2010 | S. cerevisiae tim23-1 growth, BacTiter-Glo luminescence, 24 h | hit rate 1.3% among 330,000 | inhibition, % at 20 µM;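 active = growth inhibition of the mutant yeast at or above 50%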;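 note: temperature-sensitive mutant grown at 25 °C; plate controls were DMSO-treated mutant yeast for no effect and medium wells lacking yeast for full effect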
tim10-1 inh – growth inhibitors of tim10-1 mutant yeast, primary screen, luminescence, uHTS; S. cerevisiae tim10-1 ts strain growth, BacTiter-Glo, 24 h; hit rate 2.2% among 330,000; inhibition, % at 20 µM;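 active = inhibition of at least 40%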;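 note: mutant grown at 25 °C; 0% = DMSO wells with yeast and 100% = wells holding no yeast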
SKKanGAS inh – S. pyogenes SKKanGAS growth inhibitors in kanamycin, primary screen, streptokinase expression inhibitor project, SKKanGAS strain, BacTiter-Glo luminescence; 6 h; hit rate 1.3% among 300,000; AID 1662, 2009; inhibition, % at 7.5 µM;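 active = mean replicate score, as percent of positive control median, at least 50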;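 note: strain carries kanamycin resistance gene driven by streptokinase promoter and grows in 40 µg/ml kanamycin; loss of luminescence reflects streptokinase promoter inhibition or plain growth inhibition; 0% = median of DMSO wells and 100% = positive control at its reference dose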
TIM10 inh – growth inhibitors of isogenic TIM10 control yeast, primary screen, counter-screen for tim10-1 yeast inhibitor project, luminescence, uHTS | S. cerevisiae TIM10 strain growth, BacTiter-Glo luminescence, 24 h | hit rate 1.4% among 330,000 | AID 463195, 2010 | inhibition, % at 10 µM;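 active = inhibition of 40% or more at the single tested concentration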;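 note: wild-type TIM10 isogenic control strain grown at permissive 25 °C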
PfHsp90 yeast 2 – growth inhibition of PfHsp90-expressing yeast, primary screen, antimalarial PfHsp90 inhibitor project, S. cerevisiae, BacTiter-Glo luminescence, single point, set 2; BacTiter-Glo ATP, 48 h; yeast lacking PDR1 and PDR3 efflux regulators; inhibition, % at 9.4 µM; hit rate 0.32% among 310,000;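 active = every replicate shows inhibition above about 80%, whatever the replicate mean, limit read from the data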;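 note: 0% = DMSO neutral controls and 100% = 20 µM radicicol positive controls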
NALP3 yeast inh – NALP3 inflammasome inhibitors in reconstituted yeast, primary screen, luminescence, uHTS | inhibition, % at 10 µM | Yeast reconstituted NLRP3/ASC/caspase-1, beta-gal luminescence, 24 h | hit rate 0.39% among 330,000;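 active = inhibition of 50% or more; inactive = inhibition below 50%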;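 note: plate controls were induced DMSO wells for no effect and uninduced yeast grown without galactose for full effect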
tim10-1 confirm – growth inhibitors of tim10-1 mutant yeast, confirmation, single concentration, luminescence, S. cerevisiae. shares compounds with tim10-1 inh. S. cerevisiae tim10-1 ts strain growth, BacTiter-Glo, 24 h. inhibition, % at 20 µM. hit rate 56% among 7,400;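 active = inhibition of yeast growth at or above a set limit in either of two repeat tests at 20 µM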;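 note: tim10-1 mutant grown at permissive 25 °C to find synthetic lethal compounds; 0% = DMSO yeast wells and 100% = medium wells without yeast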
tim10 confirm – growth inhibitors of wild-type TIM10 yeast, confirmation, counter-screen for tim10-1 synthetic lethality project, single concentration, luminescence, S. cerevisiae; inhibition, % at 10 µM; S. cerevisiae tim10 strain growth, BacTiter-Glo luminescence, 24 h; shares compounds with TIM10 inh; hit rate 63% among 4,600;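 active = inhibition of yeast growth at or above a set limit in either of two replicates at 10 µM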;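 note: this counterscreen used the strain with wild-type TIM10; 0% = yeast with DMSO and 100% = medium wells lacking yeast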
The depositor's hits bear a star.

`CC(C)(C)OC(=O)n1cc(/C=N/NC(=O)c2ccco2)c2ccccc21` gave tim23-1 inh 25, tim10-1 inh 16, SKKanGAS inh -2, TIM10 inh 5, PfHsp90 yeast 2 -5 and NALP3 yeast inh 18.
For CCCOC(=O)/C(=C\c1ccc([N+](=O)[O-])o1)NC(=O)c1ccccc1 the results were tim23-1 inh 42, tim10-1 inh 56*, SKKanGAS inh 1, TIM10 inh 54*, PfHsp90 yeast 2 12, NALP3 yeast inh 5, tim10-1 confirm 47* and tim10 confirm -8.
Screening CCOc1cccc2sc(NC(=O)c3ccc(Br)s3)nc12 returned tim23-1 inh 32, tim10-1 inh 25, SKKanGAS inh 1, TIM10 inh 13, PfHsp90 yeast 2 -42 and NALP3 yeast inh 18.
Screening Oc1ccc(C[C@@H]2CNC(=S)N2CCCCC2CCCCC2)cc1 returned tim23-1 inh 38, tim10-1 inh 53*, SKKanGAS inh 25, TIM10 inh 40*, PfHsp90 yeast 2 -36, NALP3 yeast inh 8, tim10-1 confirm 25 and tim10 confirm 18.
For Cc1cc(NC(=O)c2ccc(F)cc2)n(C)n1 the results were tim23-1 inh 4, tim10-1 inh 0, SKKanGAS inh -3, TIM10 inh 1, PfHsp90 yeast 2 -19 and NALP3 yeast inh 12.
Cc1ccccc1/C(N)=N/OC(=O)N1c2ccccc2Sc2ccccc21 was read as tim23-1 inh 30, tim10-1 inh 72*, SKKanGAS inh 2, TIM10 inh 74*, PfHsp90 yeast 2 -6, NALP3 yeast inh 43, tim10-1 confirm 69* and tim10 confirm 81*.
For Cc1ccc(NC2=C/C(=N\S(=O)(=O)c3cccs3)c3ccccc3C2=O)c(C)c1 the results were tim23-1 inh 36, tim10-1 inh 74*, SKKanGAS inh 100*, TIM10 inh 60*, PfHsp90 yeast 2 7, NALP3 yeast inh 17, tim10-1 confirm 49* and tim10 confirm -5.
Screening O=C(COC(=O)CNS(=O)(=O)c1cccc(F)c1)NCCc1ccccc1 returned tim23-1 inh 11, tim10-1 inh 4, TIM10 inh -3 and NALP3 yeast inh -3.
CCCC(C(=O)Nc1ccc(S(=O)(=O)N2CCCC2)cc1)c1ccccc1 (centres undefined) was read as tim23-1 inh 27, tim10-1 inh 23, SKKanGAS inh -6, TIM10 inh 18, PfHsp90 yeast 2 -4 and NALP3 yeast inh 29.
COc1ccc(CCNC(=O)c2c(-c3ccccc3)noc2C)cc1OC was read as tim23-1 inh 15, tim10-1 inh 5, SKKanGAS inh -2, TIM10 inh 9, PfHsp90 yeast 2 -38 and NALP3 yeast inh 16.
`Cc1cc(C)n(-c2nc(-n3nc(C)cc3C)c3c4c(sc3n2)COC(C)(C)C4)n1` gave tim23-1 inh 43, tim10-1 inh 50*, SKKanGAS inh 6, TIM10 inh 41*, NALP3 yeast inh 13, tim10-1 confirm 34* and tim10 confirm 25.
`O=C(Nc1ccc(-c2nc3cc(NC(=O)c4cccs4)ccc3o2)cc1)c1cccs1` gave tim23-1 inh -14, tim10-1 inh 6, SKKanGAS inh 2, TIM10 inh -22 and NALP3 yeast inh 37.
Screening O=C1CN(C(=O)COC(=O)c2ccc(C(F)(F)F)cc2)c2ccccc2N1 returned tim23-1 inh 9, tim10-1 inh 10, TIM10 inh 14, PfHsp90 yeast 2 10 and NALP3 yeast inh 19.
For O=c1[nH][nH]c(-c2ccccc2O)c1C(C[N+](=O)[O-])c1ccc(Cl)cc1Cl (centres undefined) the results were tim23-1 inh 37, tim10-1 inh 55*, SKKanGAS inh 27, TIM10 inh 42*, PfHsp90 yeast 2 0, NALP3 yeast inh 16, tim10-1 confirm 30* and tim10 confirm -5.
`Cc1ccc(Oc2nnc(-c3ccccc3)c3ccccc23)cc1` gave tim23-1 inh 41, tim10-1 inh 51*, SKKanGAS inh 4, TIM10 inh 41*, PfHsp90 yeast 2 11, NALP3 yeast inh 25, tim10-1 confirm 41* and tim10 confirm 50*.
For COc1ccccc1C(=O)Nc1ccc(Br)cc1C the results were tim23-1 inh 38, tim10-1 inh 37, SKKanGAS inh 0, TIM10 inh 15, PfHsp90 yeast 2 5 and NALP3 yeast inh 42.
COC(CN(C)C(=O)c1ccc2c(c1)NC(=O)c1ccccc1S2)OC was read as tim23-1 inh 4, tim10-1 inh 0, SKKanGAS inh 4, TIM10 inh 18, PfHsp90 yeast 2 19 and NALP3 yeast inh -9.
Cc1noc(C)c1C(=O)Nc1nc(C23CC4CC(CC(C4)C2)C3)cs1 was read as tim23-1 inh 44, tim10-1 inh 52*, SKKanGAS inh 9, TIM10 inh 48*, PfHsp90 yeast 2 -20, NALP3 yeast inh 33, tim10-1 confirm 38* and tim10 confirm 39*.
Screening CC(C)NC(=S)N/N=C1\CCCCC1C1CCCCC1 (centres undefined) returned tim23-1 inh 47, tim10-1 inh 44*, SKKanGAS inh inconclusive, TIM10 inh 42*, NALP3 yeast inh 14, tim10-1 confirm 32* and tim10 confirm 29.
Cc1ccccc1-c1nnc2c3ccccc3c(C)nn12 was read as tim23-1 inh 17, tim10-1 inh 4, SKKanGAS inh 4, TIM10 inh 1, PfHsp90 yeast 2 -9 and NALP3 yeast inh 25.
For Cc1ccc2c(c1)nnn2C1CCN(C(=O)C23CC4CC(CC(C4)C2)C3)CC1 the results were tim23-1 inh 44, tim10-1 inh 60*, SKKanGAS inh 1, TIM10 inh 42*, NALP3 yeast inh -15, tim10-1 confirm 41* and tim10 confirm 38*.

Source: PubChem BioAssay
